# Compound activity deposited in PubChem BioAssay by several laboratories.
# MT1-MMP txn act: MT1-MMP promoter reporter activation – cell-based, luciferase luminescence, primary screen; hit rate 0.16% among 86,000; activation factor at 10 µM; HT1080 MT1-MMP promoter luciferase reporter, overnight; stronger effect = higher value;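 active means activation factor of at least 2 for MT1-MMP transcription at 10 µM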
# HER2 expr 66K: inhibitors of Her2 protein expression, primary screen, SKBR-3 cells, AlphaScreen, 66K library; hit rate 0.69% among 65,000; Receptor tyrosine-protein kinase erbB-2 (Homo sapiens), P04626; SKBR-3 HER2 protein level, 18-24 h; stronger effect = lower value; AID 645, 2007; HER2 level % of control, % at 10 µM;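 active means HER2 level under 5% of the carrier-only control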;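 further: 100% = DMSO carrier and 0% = 500 nM PU-H71 HSP90 inhibitor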
# TNAP act mid DEA: human TNAP enzyme activators, primary screen, biochemical, luminescent, intermediate phosphate acceptor level; 64,000 tested, under 10 active; activation factor at 20 µM; AID 813, 2007; purified TNAP, CDP-star luminescence, 100 mM DEA, 30 min; stronger effect = higher value; scale: 0 levamisole-inhibited, 1 vehicle-only enzyme; Alkaline phosphatase, tissue-nonspecific isozyme (Homo sapiens), P05186;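 active means activation factor of at least 2 at 20 µM, relative to controls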
# Hsp90 inh: tumor Hsp90 inhibitors, primary screen, cell lysate, fluorescence polarization, NCI-N417 lysate; Heat shock protein HSP 90-alpha (Homo sapiens), P07900; Cy3B-geldanamycin FP displacement; inhibition, % at 30 µM; hit rate 0.35% among 64,000; AID 429, 2006;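 active means inhibition above 50%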;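 further: 0% = tracer plus lysate wells and 100% = tracer alone without lysate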
# HePTP inh: inhibitors of human HePTP phosphatase, primary screen, biochemical, absorbance, leukemia target; hit rate 0.64% among 110,000; inhibition, % at 20 µM; AID 521, 2006; recombinant HePTP phosphatase activity, OD absorbance; Tyrosine-protein phosphatase non-receptor type 7 (Homo sapiens), P35236; in the data active means inhibition above about 50%;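 further: plate controls were vehicle for no effect and reference inhibitor for full effect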
# Target sequence (P35236 whole entry, looked up): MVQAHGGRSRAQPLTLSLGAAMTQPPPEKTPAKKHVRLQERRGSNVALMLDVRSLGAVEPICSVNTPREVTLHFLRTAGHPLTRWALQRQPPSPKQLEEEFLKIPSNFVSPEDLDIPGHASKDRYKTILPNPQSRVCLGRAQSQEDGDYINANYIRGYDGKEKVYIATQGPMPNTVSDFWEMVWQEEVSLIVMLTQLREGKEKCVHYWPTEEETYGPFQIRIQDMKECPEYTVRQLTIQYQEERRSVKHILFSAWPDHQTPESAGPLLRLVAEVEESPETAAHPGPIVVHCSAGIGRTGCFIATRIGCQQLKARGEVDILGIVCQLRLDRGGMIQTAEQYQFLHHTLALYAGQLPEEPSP
# E coli RNAP: E. coli RNAP inhibitors, biochemical | DNA-directed RNA polymerase subunit beta (Escherichia coli (strain K12)), P0A8V2 | E. coli RNA polymerase, fluorescence transcription assay | inhibition, %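 (tested at 10 µM)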 | hit rate 0.2% among 62,000 | AID 559, 2006; in the data active means inhibition above about 20%;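 further: 0% = enzyme without compound and 100% = no enzyme blank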
# Numbers without * were called inactive; / = no result given; ! = not active in a repeat. A selection: hits, their analogues and other compounds. The true share with any hit is near 1.1%.
SMILES,MT1-MMP txn act,HER2 expr 66K,TNAP act mid DEA,Hsp90 inh,HePTP inh,E coli RNAP
CCOC(=O)C1=C(C)N=c2s/c(=C\c3ccc(C(C)=O)cc3)c(=O)n2C1c1ccccc1 (stereo unspecified),/,/,/,/,14,/
O=C(N/N=C/c1cccs1)C(=O)Nc1ccc(Br)cc1,/,/,/,/,-2,/
C#Cc1cccc(NC(=O)CN2C(=O)c3ccccc3C2=O)c1,/,/,/,/,-1,/
CCC(C)c1ccc(NC(=O)c2cc(C(=O)OC)cc([N+](=O)[O-])c2)cc1 (stereo unspecified),/,/,/,/,-3,/
O=C(Nc1ccccc1C(=O)O)c1ccc2c(c1)C(=O)N(C1CCCCC1)C2=O,/,/,/,/,101*,/
COc1ccccc1OCC(=O)Nc1ccc(S(=O)(=O)NC(C)=O)cc1,1.1,131,1,-2,-1,7
CN(C)c1ccc(-c2c3cc(O)c(=O)cc-3oc3cc(O)c(O)cc23)cc1,/,/,/,/,103*,/
Cc1onc(-c2ccccc2)c1C(=O)N1CCN(c2ccc(Cl)cc2)CC1,/,/,/,/,104*,/
COc1ccc(C)cc1NC(=O)CSc1nnnn1Cc1ccccc1,1,95,0.8,-2,-3,-2
COc1ccccc1-c1c(C(F)(F)F)oc2c(CN3CCC(C)CC3)c(O)ccc2c1=O,/,/,/,/,8,/
CCOc1cc(/C=C2\SC(=S)NC2=O)ccc1OCc1c(C)no[n+]1[O-],/,/,/,/,102*,/
CCOC(=O)c1ccc(N2NC(=O)/C(=C/c3ccc(OC)c(Br)c3)C2=O)cc1,/,/,/,/,55*,/
CC(C)c1ccc(N2C(=O)NC(=O)/C(=C/c3ccc(Br)o3)C2=O)cc1,/,/,/,/,102*,/
O=C1c2ccccc2-c2onc3ccc(NCc4ccco4)c1c23,1.1,50,0.8,50*,9,/
CCOc1cc2[nH]c(=S)n(CCN3CCC(C)CC3)c(=O)c2cc1OCC,0.9,/,/,/,/,/
CC(=O)c1cccc(-c2ccc(/C=C3\C(=O)NC(=O)C(C#N)=C3C)o2)c1,/,/,/,/,72*,/
O=C1S/C(=C\c2ccc(-c3ccccc3[N+](=O)[O-])o2)C(=O)N1c1ccccc1,/,/,/,/,0,/
COC(=O)C1=C(C)NC(=O)CC1c1ccc(OC)cc1 (stereo unspecified),/,/,/,/,-19,/
COC(=O)c1ccc(C(=O)OC)c(NC(=O)COc2cc(C)cc(C)c2)c1,/,/,/,/,7,/
N#Cc1ccc(CSc2nnc(Nc3ccccc3)s2)cc1,1.1,95,0.9,85*,5,10
Nc1ccc(C(=O)OCc2nc3c(ccc4ccccc43)[nH]2)cc1,2.5*,/,/,/,/,/
C=CCn1c(NC(=O)c2ccccc2)c(C#N)c2nc3ccccc3nc21,1,68,0.9,63*,10,1
Cc1ccc2c(c1)C1C=CCC1C(c1ccc([N+](=O)[O-])cc1)N2 (stereo unspecified),/,/,/,/,5,/
c1ccc(Cc2nn3c(COc4ccccc4)nnc3s2)cc1,1.2,-21*,0.9,-1,6,6
O=C1C(Cl)=CC(=NS(=O)(=O)c2ccccc2)C=C1Cl,/,/,/,/,87*,/
SMILES,MT1-MMP txn act,HER2 expr 66K,TNAP act mid DEA,Hsp90 inh,HePTP inh,E coli RNAP
C/C(=N\N=C1\NC(=O)C(CC(=O)Nc2ccc(C(=O)O)cc2)S1)c1ccc([N+](=O)[O-])cc1 (stereo unspecified),/,/,/,/,94*,/
Cc1ccc(S(=O)(=O)Nc2cccc3ncccc23)s1,0.3,-5.5*,1.1,7,6,5
O=C(NC(Nc1ccc(Br)cc1)C(=O)c1ccccc1)c1ccco1 (stereo unspecified),/,/,/,/,-3,/
O=C1NC(=S)N(c2cccc(Br)c2)C(=O)/C1=C/c1ccc(-c2ccc(C(=O)O)cc2)o1,/,/,/,/,69*,/
O=C(Nc1ccc(Sc2ccc([N+](=O)[O-])cc2)cc1)c1cccs1,/,/,/,/,5,/
CCOc1cc(C=C2C(=O)NC(=O)NC2=O)ccc1OCc1c(C)no[n+]1[O-],/,/,/,/,5,/
O=C1CSC2(O1)C1CC3CC(C1)CC2C3 (stereo unspecified),/,/,/,/,-12,/
CCOC(=O)Cn1nnnc1C(CC)N(Cc1cccs1)Cc1cc2ccc(OC)cc2[nH]c1=O (stereo unspecified),1.1,-9.3*,0.9,-2,-10,-7
Cc1cc(C)nc(NS(=O)(=O)c2ccc(NC(=O)CSc3nnnn3-c3ccccc3)cc2)n1,/,/,/,/,-5,/
Clc1ccc(CN2CCN(/N=C/C=C\c3ccco3)CC2)cc1,/,/,/,/,8,/
COc1ccc(C=O)c2c(OC)cccc12,/,/,/,/,-1,/
CC1(C)CC(=O)C2(CC3=C(CC(C)(C)CC3=O)O2)C(=O)C1,1,-33*,0.9,-4,6,10
OC1CC(c2ccccc2)NC2(CCCC2)C1 (stereo unspecified),/,/,/,/,7,/
CC1S/C(=N/N=C/c2ccc(Cl)cc2)NC1=O (stereo unspecified),/,/,/,/,7,/
c1ccc2sc(SCc3ccc(-c4nnco4)cc3)nc2c1,/,82,0.9,91*,6,10
O=S(=O)(c1ccc(Cl)cc1)N1CCN(Cc2ccccn2)CC1,/,/,/,/,-15,/
N#CCC(=O)N1CCN(C(c2ccccc2)c2ccccc2)CC1,/,/,/,/,103*,/
COC(=O)CSc1ccc(C#N)c(SCC(=O)OC)c1,1,/,/,/,/,/
Nc1c(S(=O)(=O)c2ccccc2)c2nc3ccccc3nc2n1/N=C/c1cccc(O)c1,1.2,-28*,0.8,-7,4,6
COc1ccc(CCNC2CC(=O)N(c3ccc(I)cc3)C2=O)cc1OC (stereo unspecified),/,/,/,/,7,/
COC(=O)c1c(C)oc2ccc(OC(=O)c3ccc(Br)cc3)cc12,/,/,/,/,104*,/
O=C(O)c1ccc(/C=N/c2ncn[nH]2)cc1,/,/,/,/,100*,/
CCN(CC)c1ccc(NC(=O)/C=C\c2ccccc2Cl)cc1,/,/,/,/,104*,/
CC(C)Oc1ccccc1NC(=O)c1ccccc1SCc1ccc(F)cc1,/,/,/,/,92*,/
CCc1ccccc1NC(=O)c1c(NC(=O)c2cccs2)sc2c1CCCC2,/,/,/,/,4,/
SMILES,MT1-MMP txn act,HER2 expr 66K,TNAP act mid DEA,Hsp90 inh,HePTP inh,E coli RNAP
CC(C)(C)C1CCc2c(sc(NC(=O)C3CC4CCC3C4)c2C(N)=O)C1 (stereo unspecified),/,/,/,/,97*,/
CCC(NC(C)C)C(O)c1ccc(O)c(O)c1 (stereo unspecified),1.1,104,0.8,59*!,6,17
Cc1ccc(S(=O)(=O)/N=C2\C=C(n3cnc4ccccc43)C(=O)c3ccccc32)cc1,/,/,/,/,85*,/
O=C1C(=C(c2ccccc2)c2ccccc2)C(=O)c2ccccc21,/,/,/,/,-4,/
Cn1c(=O)[nH]c2ncn(C)c2c1=O,/,/,/,-3,/,/
CCOC(=O)c1cnc(SC2CCc3ccccc3C2=O)nc1N (stereo unspecified),1.5,99,0.8,56*,5,5
O=C(Nc1nc2c(Cl)ccc(Cl)c2s1)c1ccco1,1.5,14,0.9,-4,4,7
CCOC(=O)c1ccc(N2NC(=O)/C(=C/c3cccc(I)c3)C2=O)cc1,/,/,/,/,-2,/
COc1ccc(-c2cc(-c3cc(F)ccc3O)[nH]n2)cc1OC,2.3*,65,1.1,4,10,-3
Cc1cccc(NC(=O)c2cnccn2)c1,/,/,/,/,60*,/
